# According to PubChem BioAssay (NCI):
# Compounds without any hit were thinned out: in the full panel of roughly 83,000, 20% have a hit.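 Step 1: grow cells in 96-well plates. Step 2: add test compound at a single concentration. Step 3: incubate 48 h. Step 4: record percent growth.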 Values without a mark were called inactive. Calls of active or inactive are those of the source. How the source made its calls: active means growth percent below 10; inactive means the rest.
# What was measured:
# Experiment in all cases: NCI-60 one-dose screen, 48 h (100 = growth as untreated, 0 = no growth, -100 = all killed)
# Details in all cases: 10 µM unless noted
# NCI-H23 lung = system: NCI-H23 lung
# NCI-H226 lung = system: NCI-H226 lung
# NCI-H322M lung = system: NCI-H322M lung
# HOP-62 NSCLC = system: HOP-62 NSCLC
# NCI-H460 lung = system: NCI-H460 lung
# HOP-92 NSCLC = system: HOP-92 NSCLC
# NCI-H522 lung = system: NCI-H522 lung
# A549/ATCC NSCLC = system: A549/ATCC NSCLC
# 786-0 renal = system: 786-0 renal
# COLO 205 colon = system: COLO 205 colon
# DU-145 prostate = system: DU-145 prostate
# K-562 leukemia = system: K-562 leukemia
# MALME-3M melanoma = system: MALME-3M melanoma
# MDA-MB-231 breast = system: MDA-MB-231 breast
# RXF 393 renal = system: RXF 393 renal
# SF-268 CNS = system: SF-268 CNS
# SF-295 CNS = system: SF-295 CNS
# SF-539 CNS = system: SF-539 CNS
# UACC-257 melanoma = system: UACC-257 melanoma
# M14 melanoma = system: M14 melanoma
SMILES,growth (NCI-H23 lung) [%],growth (NCI-H226 lung) [%],growth (NCI-H322M lung) [%],growth (HOP-62 NSCLC) [%],growth (NCI-H460 lung) [%],growth (HOP-92 NSCLC) [%],growth (NCI-H522 lung) [%],growth (A549/ATCC NSCLC),growth (786-0 renal),growth (COLO 205 colon) [%],growth (DU-145 prostate) [%],growth (K-562 leukemia) [%],growth (MALME-3M melanoma) [%],growth (MDA-MB-231 breast),growth (RXF 393 renal),growth (SF-268 CNS) [%],growth (SF-295 CNS) [%],growth (SF-539 CNS),growth (UACC-257 melanoma),growth (M14 melanoma) [%]
Cc1ccc(N)c(S(=O)(=O)O)c1,98.6,103,93.8,85.8,104,112,156,125%,101%,106,125,45.1,129,109%,108%,115,116,98.2%,101%,101
CCOC(=O)c1c(C)[nH]c(C)c1C=O,98.8,99.6,102,86.9,99.8,81.9,93.7,67.3%,91.8%,110,114,94.7,108,93%,114%,101,103,98.9%,69.4%,100
CCNC(=O)Oc1ccc[nH]c1=O,105,115,102,102,102,94,88.4,91.8%,100%,117,117,93.4,103,109%,116%,118,106,98.2%,97.8%,102
C=C(C)[C@@H]1CC[C@]2(CO)CC[C@]3(C)[C@H](CC[C@@H]4[C@@]5(C)CC[C@H](O)C(C)(C)[C@@H]5CC[C@]43C)[C@@H]12,25.9,37.5,68.9,43.2,31.4,36.4,40.2,-3.89% (active),-7.62% (active),52.5,28.2,24.3,63,4.46% (active),-50.7% (active),54.6,71.4,-33% (active),6.89% (active),49.3
N#CC1(O)CCCCC1,114,100,97.8,95.2,107,96.5,88.6,92.1%,105%,109,103,102,104,118%,110%,98.5,103,105%,90.2%,95.7
Nc1cccc2cccc(O)c12,90.6,96.1,79.2,104,86.5,83.8,70.5,106%,108%,102,99.1,89.5,75.2,65.7%,90.6%,96.1,93.8,109%,100%,96.7
Cc1onc(-c2ccccc2Cl)c1C(=O)Cl,114,110,101,86.5,103,77,108,96.9%,101%,108,121,101,109,101%,115%,117,91.7,113%,103%,108
CCCCCC(=O)OCCC1CCCCC1,96.2,101,99.9,98.6,105,70,95,98.4%,106%,101,98.2,107,84.1,114%,104%,93,108,97.8%,95.9%,94
